# Results published in PubChem BioAssay (NCATS).
# Results filed as inconclusive are left out. A call without a number means that no potency is given here. Active and inactive are the calls of the source. Calls follow the shape of the dose curve; as a rule, active = well fitted curve in the direction sought with a large enough effect; inconclusive = small, poorly fitted or top-dose-only effect, or another doubt; inactive = no such curve, though single readings can be large; an effect the other way counts as inactive or inconclusive.
# Key:
# [1] = Cell Viability - LYMP2-010 (AID 981); also: nearly all actives have a fitted effect of over 55% in size; also: potency is read from the fitted curve at half-maximal effect
# Method in brief: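 This 24 hr viability screen uses LYMP2-010 lymphoblastoid cells, quantifies ATP via luciferase luminescence, and derives AC50 from Hill fits of qHTS concentration-response data.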
# [2] = Cell Viability - LYMP2-012 (AID 982);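 also: cellular ATP by luciferase luminescence where a drop means cytotoxicity; cells exposed to compound for one day before reading; nearly all actives have a fitted effect of over 55% in size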
# [3] = Cell Viability - LYMP2-014 (AID 983);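 also: series mostly up to about 92 µM; cells exposed to compound for 24 h at 37 °C; nearly all actives have a fitted effect of over 50% in size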
# Method in brief: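 Quantitative HTS in lymphoblastoid cells: 24 hr compound exposure, then CellTiter-Glo ATP luminescence. Positive control was tetraoctylammonium bromide, 6.4pM to 92 uM.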
# [4] = Cell Viability - LYMP2-016 (AID 984); also: nearly all actives have a fitted effect of over 55% in size
# Method in brief: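 Concentration-dependent ATP depletion measured in LYMP2-016 lymphoblastoid cells, 24 h, 37 C; luciferase-based luminescent detection; Hill-equation AC50.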
# [5] = Cell Viability - LYMP2-018 (AID 985); also: nearly all actives have a fitted effect of over 50% in size; also: potency is read from the fitted curve at half-maximal effect
# Method in brief: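 In this qHTS viability assay, cells are treated for 24 hr and cellular ATP is quantified by luciferase-based luminescence, with tetraoctylammonium bromide as positive control.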
# [6] = Cell Viability - LYMP2-022 (AID 987); also: nearly all actives have a fitted effect of over 55% in size; also: potency is read from the fitted curve at half-maximal effect
# Method in brief: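 In this qHTS cytotoxicity screen, compound titrations were incubated 24 hr at 37 C with human lymphoblastoid cells in complete medium. Luciferase-based ATP luminescence provided the viability signal.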
# [7] = Cell Viability - LYMP2-024 (AID 988); also: nearly all actives have a fitted effect of over 60% in size
# Method in brief: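 Cells at 2500 per well received compound for 24 hr after a 5 hr settling period. Viability was scored by CellTiter-Glo luminescence, with AC50 from Hill fits.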
# [8] = Cell Viability - LYMP2-026 (AID 989);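 also: cells exposed to compound for 24 h at 37 °C; nearly all actives have a fitted effect of over 50% in size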
# Method in brief: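 Acute toxicity screen in complete culture medium, with 24 hr compound exposure at 37 C. Viability read as cellular ATP via luciferase reaction, with tetraoctylammonium bromide (6.4pM to 92 uM) as positive control.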
# [9] = Cell Viability - LYMP1-002 - Assay at 24 hr (AID 993); also: potency is read from the fitted curve at half-maximal effect
# Method in brief: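 Viability was judged from intracellular ATP using a luciferase read-out, following a 24-hour compound incubation at 37 C of lymphoblastoid cells seeded at 2500 per well. Concentration-response data were fitted to the Hill equation for AC50.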
# [10] = target: Alpha-galactosidase A (Homo sapiens) (UniProt P06280); test: Counterscreen for Glucocerebrosidase Inhibitors: qHTS Assay for Human alpha-Galactosidase at pH 4.5 (AID 992)
# Method in brief: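 Fluorogenic 4-MU alpha-D-galactoside (80 uM) hydrolysis, 2 nM enzyme, pH 4.5 citrate buffer + 0.005% Tween-20; 20 min RT; NaOH/glycine pH 10 stop; Ex365/Em440. Compounds titrated 0.7 nM–77 uM; Hill-equation AC50.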
# Sequence of Alpha-galactosidase A (Homo sapiens) (P06280 whole entry, looked up): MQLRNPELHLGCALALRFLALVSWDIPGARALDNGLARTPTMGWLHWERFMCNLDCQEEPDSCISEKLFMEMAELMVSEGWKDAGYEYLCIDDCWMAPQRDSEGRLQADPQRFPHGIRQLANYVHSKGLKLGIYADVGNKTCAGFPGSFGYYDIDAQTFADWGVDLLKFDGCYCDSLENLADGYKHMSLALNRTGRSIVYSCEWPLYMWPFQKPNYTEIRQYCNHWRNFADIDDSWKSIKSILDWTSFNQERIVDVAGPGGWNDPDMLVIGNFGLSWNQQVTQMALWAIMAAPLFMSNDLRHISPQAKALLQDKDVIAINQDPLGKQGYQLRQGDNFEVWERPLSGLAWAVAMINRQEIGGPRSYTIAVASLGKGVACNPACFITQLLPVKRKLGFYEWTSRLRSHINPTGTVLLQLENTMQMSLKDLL
SMILES,Potency [1],outcome [2],outcome [3],outcome [4],Potency [5],Potency [6],outcome [7],outcome [8],Potency [9],outcome [10]
Clc1ccc(C(c2ccc(Cl)cc2)C(Cl)(Cl)Cl)cc1,inactive,inactive,inactive,inactive,inactive,inactive,inactive,inactive,50.1 µM (active),
COc1cc(OC)c(OC)cc1C=O,inactive,inactive,inactive,inactive,inactive,inactive,inactive,inactive,inactive,
C[C@]12CCC(=O)C=C1CC[C@@H]1[C@@H]2CC[C@@]2(C)[C@H]1CC[C@]2(C)O,inactive,,inactive,inactive,inactive,inactive,inactive,inactive,inactive,
C[C@]1(O)CC[C@H]2[C@@H]3CCC4=CC(=O)CC[C@]4(C)[C@@]3(F)[C@@H](O)C[C@@]21C,inactive,inactive,inactive,inactive,inactive,inactive,inactive,inactive,inactive,
O=C(O)CCCc1ccc(N(CCCl)CCCl)cc1,31.6 µM (active),,,,31.6 µM (active),39.8 µM (active),,,inactive,inactive
CC(C)NC(C)C,inactive,inactive,inactive,inactive,inactive,inactive,inactive,inactive,inactive,
O=c1[nH]oc2c1CCNC2,,,,,,,,,,inactive
COP(=S)(OC)Oc1ccc(SC)c(C)c1,inactive,inactive,inactive,inactive,inactive,inactive,inactive,inactive,inactive,
CN1C[C@H](C(=O)N[C@]2(C)O[C@@]3(O)[C@@H]4CCCN4C(=O)[C@H](Cc4ccccc4)N3C2=O)C=C2c3cccc4[nH]cc(c34)C[C@H]21,,,inactive,,inactive,,,inactive,inactive,
CC(C)c1cccc(C(C)C)c1O,inactive,inactive,inactive,inactive,inactive,inactive,inactive,inactive,inactive,inactive
Nc1ccccc1,inactive,inactive,inactive,inactive,inactive,inactive,inactive,inactive,inactive,
CCOC(=O)CC(SP(=S)(OC)OC)C(=O)OCC (stereo unspecified),inactive,inactive,inactive,inactive,inactive,inactive,inactive,inactive,inactive,
O=C(CCCN1CCC2(CC1)C(=O)NCN2c1ccccc1)c1ccc(F)cc1,,,,,,,,,,inactive
CCC(C)(C)c1ccc(O)cc1,inactive,inactive,inactive,inactive,inactive,inactive,inactive,inactive,inactive,
C[C@]12CCC(=O)C=C1CC[C@@H]1[C@@H]2CC[C@]2(C)C(=O)CC[C@@H]12,inactive,inactive,inactive,inactive,inactive,inactive,inactive,inactive,inactive,inactive
CCCCC/C=C\C/C=C\C/C=C\C/C=C\CCCC(=O)NCC(=O)O,,,,,,,,,,inactive
CCCC(C)(COC(N)=O)COC(N)=O,inactive,inactive,inactive,inactive,inactive,inactive,inactive,inactive,inactive,
Nc1ccccc1C(=O)O,inactive,inactive,inactive,inactive,inactive,inactive,inactive,inactive,inactive,
COC(=O)C(c1ccccc1)C1CCCCN1 (stereo unspecified),inactive,inactive,inactive,inactive,inactive,,,inactive,inactive,
O=P1(N(CCCl)CCCl)NCCCO1 (stereo unspecified),inactive,inactive,inactive,inactive,inactive,inactive,inactive,inactive,inactive,inactive
Oc1ccc(Cl)cc1,inactive,inactive,inactive,inactive,inactive,inactive,inactive,inactive,inactive,
NCCc1ccc(O)cc1,inactive,inactive,inactive,inactive,inactive,inactive,inactive,inactive,inactive,inactive
